From PubChem BioAssay (NCI)
About 83,000 compounds went through this panel and 20% of them were active in at least one assay; those are over-represented in the sample as a whole.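 How to read the values: 0–100, growth inhibition (40 = 60% inhibited); 0, no net growth; -100 to 0, cell death (-40 = 40% of starting cells died; -100 = all dead).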 Activity calls are given as the source filed them. The calls were made as follows: active = growth percent below 10; inactive = the rest.

Experiments:
Assay in all cases: NCI-60 one-dose screen, 48 h (100 = growth as untreated, 0 = no growth, -100 = all killed)
Settings in all cases: 10 µM unless noted
DU-145 prostate = system: DU-145 prostate
K-562 leukemia = system: K-562 leukemia
MALME-3M melanoma = system: MALME-3M melanoma
MDA-MB-231 breast = system: MDA-MB-231 breast
RXF 393 renal = system: RXF 393 renal
SF-268 CNS = system: SF-268 CNS
SF-539 CNS = system: SF-539 CNS
M14 melanoma = system: M14 melanoma
HCT-15 colon = system: HCT-15 colon
HT29 colon = system: HT29 colon
SNB-75 CNS = system: SNB-75 CNS
SNB-19 CNS = system: SNB-19 CNS
PC-3 prostate = system: PC-3 prostate
SK-MEL-5 melanoma = system: SK-MEL-5 melanoma
UACC-62 melanoma = system: UACC-62 melanoma
LOX IMVI melanoma = system: LOX IMVI melanoma
SK-MEL-28 melanoma = system: SK-MEL-28 melanoma
SF-295 CNS = system: SF-295 CNS
UACC-257 melanoma = system: UACC-257 melanoma

Measured: growth

O=C1Nc2ccccc2C12CC(c1ccccc1)=NN2 (stereo not given)
inactive: DU-145 prostate 88.1% | K-562 leukemia 18.5% | MALME-3M melanoma 40.1% | MDA-MB-231 breast 55.4% | RXF 393 renal 90.6% | SF-268 CNS 67.1% | SF-539 CNS 47% | M14 melanoma 38.1% | HCT-15 colon 33% | SNB-75 CNS 38.4% | SNB-19 CNS 68.7% | PC-3 prostate 48.2% | SK-MEL-5 melanoma 30.5% | UACC-62 melanoma 46.7% | LOX IMVI melanoma 48.4% | SK-MEL-28 melanoma 56.8%
active: HT29 colon 8.14%

COc1ccc(/C=c2/c(=O)[nH]c3nc4sc(C)c(C)c4c(=O)n23)cc1
inactive: DU-145 prostate 92.6% | K-562 leukemia 81.6% | MALME-3M melanoma 92.6% | MDA-MB-231 breast 97.3% | RXF 393 renal 93.7% | SF-268 CNS 88.5% | SF-539 CNS 92.8% | M14 melanoma 96.2% | HT29 colon 88.1% | SNB-75 CNS 93.2% | SNB-19 CNS 88.4% | PC-3 prostate 91% | SK-MEL-5 melanoma 90.8% | UACC-62 melanoma 80.4% | LOX IMVI melanoma 91.1% | SK-MEL-28 melanoma 102%

Cl/C(=N\Nc1ccccc1)c1ccccc1
inactive: DU-145 prostate 101% | K-562 leukemia 89.5% | MALME-3M melanoma 86.4% | MDA-MB-231 breast 89.7% | SF-268 CNS 92.8% | SF-295 CNS 87.7% | SF-539 CNS 103% | UACC-257 melanoma 75.2% | M14 melanoma 106% | HCT-15 colon 93.4% | HT29 colon 103% | SNB-75 CNS 67.4% | SNB-19 CNS 100% | PC-3 prostate 78% | SK-MEL-5 melanoma 93.8% | UACC-62 melanoma 78.2% | LOX IMVI melanoma 97% | SK-MEL-28 melanoma 101%

c1c2c(cc3c1OCO3)Cc1cc3c(cc1Cc1cc4c(cc1C2)OCO4)OCO3
inactive: DU-145 prostate 121% | K-562 leukemia 117% | MALME-3M melanoma 116% | MDA-MB-231 breast 116% | SF-268 CNS 111% | SF-295 CNS 95.8% | SF-539 CNS 97.9% | UACC-257 melanoma 84.6% | M14 melanoma 104% | HCT-15 colon 103% | HT29 colon 108% | SNB-75 CNS 73% | SNB-19 CNS 106% | PC-3 prostate 99.8% | SK-MEL-5 melanoma 108% | UACC-62 melanoma 108% | LOX IMVI melanoma 95.8% | SK-MEL-28 melanoma 103%

CC(=O)OCC(=O)C1CCC=CC1OC(C)=O (stereo not given)
inactive: DU-145 prostate 103% | K-562 leukemia 98.9% | MALME-3M melanoma 74.2% | MDA-MB-231 breast 109% | SF-268 CNS 106% | SF-295 CNS 94.8% | SF-539 CNS 103% | UACC-257 melanoma 92.6% | M14 melanoma 96.9% | HCT-15 colon 103% | HT29 colon 107% | SNB-75 CNS 80.9% | SNB-19 CNS 93.5% | PC-3 prostate 105% | SK-MEL-5 melanoma 97.7% | UACC-62 melanoma 95.4% | LOX IMVI melanoma 96.1% | SK-MEL-28 melanoma 108%

CN1CCCCC1CCN1c2ccccc2Sc2ccc(Cl)cc21 (stereo not given)
active: K-562 leukemia 7.99% | SNB-75 CNS 7.16%
inactive: DU-145 prostate 67% | MALME-3M melanoma 83.2% | MDA-MB-231 breast 65.9% | SF-268 CNS 65.8% | SF-295 CNS 76.6% | SF-539 CNS 90.9% | UACC-257 melanoma 67.4% | M14 melanoma 45.2% | HCT-15 colon 49.3% | HT29 colon 31.4% | SNB-19 CNS 97% | PC-3 prostate 59.5% | SK-MEL-5 melanoma 55.7% | UACC-62 melanoma 77.9% | LOX IMVI melanoma 68.1% | SK-MEL-28 melanoma 75%

Cc1cc(Nc2nc(-c3cccnc3)nc3ccccc23)n[nH]1
inactive: DU-145 prostate 74.3% | K-562 leukemia 48.1% | MALME-3M melanoma 99.1% | MDA-MB-231 breast 95.7% | SF-268 CNS 58.1% | SF-295 CNS 53.3% | SF-539 CNS 34.7% | UACC-257 melanoma 59.7% | M14 melanoma 72.5% | HCT-15 colon 29.7% | HT29 colon 23.4% | SNB-19 CNS 77.6% | PC-3 prostate 58.7% | SK-MEL-5 melanoma 73.8% | UACC-62 melanoma 49.3% | LOX IMVI melanoma 20.1% | SK-MEL-28 melanoma 50.5%
active: SNB-75 CNS -32.9%

NC(CC(=O)O)C(=O)OCc1ccccc1 (stereo not given)
inactive: DU-145 prostate 109% | K-562 leukemia 106% | MALME-3M melanoma 81.1% | MDA-MB-231 breast 105% | SF-268 CNS 100% | SF-295 CNS 93.3% | SF-539 CNS 93.4% | UACC-257 melanoma 89.2% | M14 melanoma 104% | HCT-15 colon 95.1% | HT29 colon 115% | SNB-75 CNS 65.5% | SNB-19 CNS 101% | PC-3 prostate 103% | SK-MEL-5 melanoma 97.8% | UACC-62 melanoma 94.5% | LOX IMVI melanoma 107% | SK-MEL-28 melanoma 99.1%

COc1ccc(/C=N\NC(=O)c2ccncc2)cc1O
inactive: DU-145 prostate 99.4% | K-562 leukemia 96.4% | MALME-3M melanoma 78.9% | MDA-MB-231 breast 94.8% | SF-268 CNS 99% | SF-295 CNS 92.5% | SF-539 CNS 107% | UACC-257 melanoma 89.1% | M14 melanoma 101% | HCT-15 colon 107% | HT29 colon 112% | SNB-75 CNS 74.8% | SNB-19 CNS 95.1% | PC-3 prostate 106% | SK-MEL-5 melanoma 92.5% | UACC-62 melanoma 99.8% | LOX IMVI melanoma 97.2% | SK-MEL-28 melanoma 104%

CC(=O)Oc1cc2cnc3c4cc(OC(C)=O)c(OC(C)=O)cc4ccc3c2cc1OC(C)=O
active: K-562 leukemia 6.46% | MALME-3M melanoma 6.96% | SF-539 CNS -10.8% | SNB-75 CNS -5.27% | UACC-62 melanoma -22%
inactive: DU-145 prostate 16.6% | MDA-MB-231 breast 26.3% | SF-268 CNS 12.2% | SF-295 CNS 13.9% | UACC-257 melanoma 20.6% | M14 melanoma 13.9% | HCT-15 colon 25.1% | HT29 colon 17.4% | SNB-19 CNS 33.9% | PC-3 prostate 21.6% | SK-MEL-5 melanoma 13.1% | LOX IMVI melanoma 10.6% | SK-MEL-28 melanoma 42.7%

CCOC(=O)CC(C)=N
inactive: DU-145 prostate 121% | K-562 leukemia 110% | MALME-3M melanoma 99.9% | MDA-MB-231 breast 103% | SF-268 CNS 130% | SF-295 CNS 111% | SF-539 CNS 97.6% | UACC-257 melanoma 102% | M14 melanoma 102% | HCT-15 colon 105% | HT29 colon 103% | SNB-19 CNS 99.7% | PC-3 prostate 104% | SK-MEL-5 melanoma 100% | UACC-62 melanoma 102% | LOX IMVI melanoma 118% | SK-MEL-28 melanoma 101%

COc1cc(OC)c(/C=C/c2cc[n+](C)c3ccccc23)c(OC)c1
inactive: DU-145 prostate 18.5% | MDA-MB-231 breast 22.5% | SF-268 CNS 15.7% | SF-539 CNS 12% | M14 melanoma 36.2% | HCT-15 colon 90.9% | SNB-19 CNS 26.4% | PC-3 prostate 16.5% | UACC-62 melanoma 12.7% | SK-MEL-28 melanoma 24.8%
active: K-562 leukemia 7.21% | MALME-3M melanoma 5.28% | SF-295 CNS -48.8% | UACC-257 melanoma -24.7% | HT29 colon 0.813% | SK-MEL-5 melanoma -47.2% | LOX IMVI melanoma -74.2%

C#Cc1nc2ccccc2c(=O)[nH]1
active: DU-145 prostate -41.8% | K-562 leukemia -24.6% | MALME-3M melanoma -64.2% | MDA-MB-231 breast -57.5% | SF-268 CNS -70.4% | SF-539 CNS -70.1% | UACC-257 melanoma -21.6% | M14 melanoma -11.2% | HCT-15 colon -47% | HT29 colon -55.2% | SNB-75 CNS -56.1% | PC-3 prostate -38.2% | SK-MEL-5 melanoma -34.6% | UACC-62 melanoma -77.2% | LOX IMVI melanoma -69.4% | SK-MEL-28 melanoma -64.8%
inactive: SF-295 CNS 41.3% | SNB-19 CNS 69.2%

CCCCCCCCCCCCS(=O)CC(C)O (stereo not given)
inactive: DU-145 prostate 126% | K-562 leukemia 103% | MALME-3M melanoma 116% | MDA-MB-231 breast 104% | SF-268 CNS 139% | SF-295 CNS 100% | SF-539 CNS 97.2% | UACC-257 melanoma 94.7% | M14 melanoma 107% | HCT-15 colon 104% | HT29 colon 110% | SNB-75 CNS 78.3% | SNB-19 CNS 98.6% | PC-3 prostate 99.3% | SK-MEL-5 melanoma 103% | UACC-62 melanoma 92.6% | LOX IMVI melanoma 111% | SK-MEL-28 melanoma 102%

CCc1ccccc1NC(=O)c1sc2nc3c(cc2c1N)C(=O)CCC3
active: DU-145 prostate 2.55% | SF-295 CNS -3.21% | SF-539 CNS -1.47% | HT29 colon 8.59%
inactive: K-562 leukemia 11% | MALME-3M melanoma 60.8% | MDA-MB-231 breast 36.6% | SF-268 CNS 40.4% | UACC-257 melanoma 65% | M14 melanoma 15.1% | HCT-15 colon 31.2% | SNB-19 CNS 68.9% | PC-3 prostate 18% | SK-MEL-5 melanoma 30.7% | UACC-62 melanoma 34.3% | LOX IMVI melanoma 42.6% | SK-MEL-28 melanoma 43.7%

COc1cccc(-n2cc(-c3nc(Nc4cc(C)[nH]n4)c4ccccc4n3)nn2)c1
active: SNB-75 CNS -10.2% | SK-MEL-5 melanoma -42%
inactive: DU-145 prostate 66.4% | K-562 leukemia 27% | MALME-3M melanoma 42.9% | MDA-MB-231 breast 63.4% | SF-268 CNS 64.1% | SF-295 CNS 37.7% | SF-539 CNS 52.9% | UACC-257 melanoma 83.4% | M14 melanoma 54.1% | HCT-15 colon 29.7% | HT29 colon 65.5% | SNB-19 CNS 73.1% | PC-3 prostate 55.3% | UACC-62 melanoma 50.8% | LOX IMVI melanoma 66.5% | SK-MEL-28 melanoma 64%

CC1(C)OCC2OC3(C(=O)O)OC(C)(C)OC3C2O1 (stereo not given)
inactive: DU-145 prostate 104% | K-562 leukemia 95.9% | MALME-3M melanoma 104% | MDA-MB-231 breast 107% | SF-268 CNS 101% | SF-295 CNS 97% | SF-539 CNS 108% | UACC-257 melanoma 90% | M14 melanoma 111% | HCT-15 colon 99.6% | HT29 colon 108% | SNB-75 CNS 89.2% | SNB-19 CNS 100% | PC-3 prostate 106% | SK-MEL-5 melanoma 105% | UACC-62 melanoma 111% | LOX IMVI melanoma 84.5% | SK-MEL-28 melanoma 124%
